Where “and” joins values, the source holds several entries; their conditions need not be identical. Equal entries are not always repeated. Records with an inconclusive call do not appear. Calls of active or inactive are those of the source.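 Rule for the calls, unless noted: active = compounds whose cell count with miR-34 switched on is under 0.7 times the count with it off; inactive = the rest.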

The nature of experiment [1]: viability loss with induced miR-34 in A549 – imaging, A549 dox-inducible miR-34, nuclei and caspase counts, primary screen (AID 1347080). Conditions: A549 miR-34 inducible, Hoechst nuclei count, 48 h.
Experiment [2] in a line: MELAS cybrid and Rieske KO viability enhancers – cell-based, MELAS cybrids, Rieske KO mouse fibroblasts, CellTiter-Glo, primary screen (AID 1508586;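 active = mean z-score across replicates of 1.96 or higher in either the MELAS or the Rieske mutant cell line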;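 note: z relative to plate mean and SD of compound and empty wells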). Conditions: low glucose.
A short description of experiment [3]: galactose survival enhancers in mitochondrial complex I cybrids – cell-based, galactose medium, ATP luminescence, primary screen (AID 1645843;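 active = z-score of at least 1.8 in each of two replicates, scored against plate mean and spread of sample wells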;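 note: positive z means more ATP and so rescue of galactose-driven cybrid death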). The conditions noted are these: complex I mutant cybrid cells, 72 h, stronger effect = higher value.
Experiment [4] in a line: P. berghei load reduction in hepatocytes – cell-based, HepG2, luciferase luminescence, HepG2 viability, primary screen (AID 624349; in the data active = parasite load remaining mostly below about 12%, no sharp cut-off; inactive = mostly above about 10%;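 note: 100% = mean of DMSO negative control wells on the same plate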). The conditions noted are these: P. berghei liver stage in HepG2, luciferase luminescence, concentration not given here; parasite load remaining: stronger effect = lower value; viability: measured here: HepG2 viability without parasites.
Experiment [5] has as its target NAD(+) hydrolase SARM1 (Homo sapiens) (UniProt Q6SZW1). Nature of the experiment: blocking NAD cleavage by SARM1 SAM-TIR – cell lysate, NAD-Glo luminescence (AID 1508614;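 active = compound whose remaining NAD level is above about 45 nM, limit read from the data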;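 note: higher remaining NAD means stronger inhibition of SARM1 NADase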). Conditions: SAM-TIR HEK293T lysate NADase, at 1 µM, stronger effect = higher value.
The target of experiment [6] is Mitogen-activated protein kinase 7 (Homo sapiens) (UniProt Q13164). The experiment can be described thus: Gal4-ERK5 driven luciferase induction – cell-based, HTS, primary screen (AID 1508626;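 active = luciferase signal above three times the same-plate solvent-only control wells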;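 note: luciferase driven by Gal4-ERK5 fusion binding five Gal4 sites before minimal TATA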). The conditions noted are these: HeLa Gal4-ERK5 transactivation, 18 h, at 5 µM, stronger effect = higher value.
Chain of Mitogen-activated protein kinase 7 (Homo sapiens) (Q13164 whole entry, looked up, the tested form may be a part): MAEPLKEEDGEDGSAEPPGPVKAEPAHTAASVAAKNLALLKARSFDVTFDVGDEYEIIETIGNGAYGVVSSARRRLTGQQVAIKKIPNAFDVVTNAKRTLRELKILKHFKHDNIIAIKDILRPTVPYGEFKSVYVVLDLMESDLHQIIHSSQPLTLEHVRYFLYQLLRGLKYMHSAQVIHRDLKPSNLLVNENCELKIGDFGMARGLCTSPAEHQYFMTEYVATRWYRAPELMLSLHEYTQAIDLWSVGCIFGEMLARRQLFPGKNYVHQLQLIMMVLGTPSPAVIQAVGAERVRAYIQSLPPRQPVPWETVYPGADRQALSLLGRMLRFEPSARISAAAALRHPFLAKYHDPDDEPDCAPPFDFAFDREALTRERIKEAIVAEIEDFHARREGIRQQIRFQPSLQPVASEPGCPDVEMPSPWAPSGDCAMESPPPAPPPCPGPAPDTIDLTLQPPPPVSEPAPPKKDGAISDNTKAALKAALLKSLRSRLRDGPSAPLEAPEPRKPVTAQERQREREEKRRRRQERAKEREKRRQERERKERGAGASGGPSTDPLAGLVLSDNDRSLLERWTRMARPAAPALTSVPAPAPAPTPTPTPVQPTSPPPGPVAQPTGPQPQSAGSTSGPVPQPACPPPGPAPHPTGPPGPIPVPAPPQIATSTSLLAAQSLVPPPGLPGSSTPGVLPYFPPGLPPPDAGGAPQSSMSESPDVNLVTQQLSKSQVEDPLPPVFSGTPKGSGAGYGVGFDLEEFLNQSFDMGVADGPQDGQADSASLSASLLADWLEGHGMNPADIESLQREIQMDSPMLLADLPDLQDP
Experiment [7] can be described thus: compounds altering viability of human ES cells (AID 493140; call rule not given here;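 note: cells exposed to compounds for four days before counting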). The conditions noted are these: human embryonic stem cell survival screen; stronger effect = higher value.
The target of experiment [8] is ATP-dependent translocase ABCB1 (Homo sapiens) (UniProt P08183). The experiment can be described thus: P-glycoprotein substrate transport blockade – cell-based (AID 377; in the data active = fluorescence slope change above about 50%). Conditions: MDR1-expressing cells, fluorescent substrate accumulation slope; stronger effect = higher value; concentration not given here.
Chain of ATP-dependent translocase ABCB1 (Homo sapiens) (P08183 whole entry, looked up): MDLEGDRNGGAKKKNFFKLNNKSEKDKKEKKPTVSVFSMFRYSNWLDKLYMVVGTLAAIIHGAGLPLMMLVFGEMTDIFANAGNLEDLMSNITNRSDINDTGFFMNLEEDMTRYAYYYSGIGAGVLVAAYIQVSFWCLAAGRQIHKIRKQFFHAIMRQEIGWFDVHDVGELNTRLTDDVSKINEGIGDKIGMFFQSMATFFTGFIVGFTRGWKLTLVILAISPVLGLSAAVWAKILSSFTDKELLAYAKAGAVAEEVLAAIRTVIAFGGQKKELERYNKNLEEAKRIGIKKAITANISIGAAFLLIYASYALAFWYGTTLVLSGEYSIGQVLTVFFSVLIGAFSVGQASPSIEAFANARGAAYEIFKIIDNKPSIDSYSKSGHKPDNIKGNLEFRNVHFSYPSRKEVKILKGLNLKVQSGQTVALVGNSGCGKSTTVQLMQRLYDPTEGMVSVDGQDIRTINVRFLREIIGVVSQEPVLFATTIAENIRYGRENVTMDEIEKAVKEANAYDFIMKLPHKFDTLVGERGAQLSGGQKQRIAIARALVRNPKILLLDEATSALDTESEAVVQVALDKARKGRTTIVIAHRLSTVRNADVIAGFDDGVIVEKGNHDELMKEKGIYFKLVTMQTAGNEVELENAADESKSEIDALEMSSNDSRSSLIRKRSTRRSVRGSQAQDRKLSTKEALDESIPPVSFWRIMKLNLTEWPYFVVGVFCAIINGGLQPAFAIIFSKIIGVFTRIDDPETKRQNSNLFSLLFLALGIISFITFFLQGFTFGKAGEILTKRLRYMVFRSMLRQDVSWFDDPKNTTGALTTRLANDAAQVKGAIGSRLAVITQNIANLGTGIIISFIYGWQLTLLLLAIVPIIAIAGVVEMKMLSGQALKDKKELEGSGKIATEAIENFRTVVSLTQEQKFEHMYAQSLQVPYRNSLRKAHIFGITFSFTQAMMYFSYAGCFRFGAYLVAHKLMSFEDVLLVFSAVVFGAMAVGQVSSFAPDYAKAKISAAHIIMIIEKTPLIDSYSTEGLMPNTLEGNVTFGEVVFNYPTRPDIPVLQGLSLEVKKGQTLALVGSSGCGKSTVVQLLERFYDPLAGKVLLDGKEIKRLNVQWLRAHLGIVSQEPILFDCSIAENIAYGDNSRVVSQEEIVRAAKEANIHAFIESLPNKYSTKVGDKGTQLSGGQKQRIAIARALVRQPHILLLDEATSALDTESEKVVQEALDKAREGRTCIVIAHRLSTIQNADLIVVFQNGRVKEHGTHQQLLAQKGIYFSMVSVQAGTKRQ
Setting [9] is: stronger effect = lower value, cell number ratio, induced over uninduced.
[10] abbreviates: measured here: relative caspase fold change +Dox/-Dox.
Setting [11] is: measured here: total cells with miR-34 induction, stronger effect = lower value.
The mark [12] stands for this setting: measured here: total cells without miR-34 induction.
[13] abbreviates: MELAS cybrid survival, CellTiter-Glo 48 h, stronger effect = higher value.
Where [14] appears, read: Rieske KO mouse fibroblast survival, CellTiter-Glo 72 h.

Chain of NAD(+) hydrolase SARM1 (Homo sapiens) (Q6SZW1 whole entry, looked up, the tested form may be a part): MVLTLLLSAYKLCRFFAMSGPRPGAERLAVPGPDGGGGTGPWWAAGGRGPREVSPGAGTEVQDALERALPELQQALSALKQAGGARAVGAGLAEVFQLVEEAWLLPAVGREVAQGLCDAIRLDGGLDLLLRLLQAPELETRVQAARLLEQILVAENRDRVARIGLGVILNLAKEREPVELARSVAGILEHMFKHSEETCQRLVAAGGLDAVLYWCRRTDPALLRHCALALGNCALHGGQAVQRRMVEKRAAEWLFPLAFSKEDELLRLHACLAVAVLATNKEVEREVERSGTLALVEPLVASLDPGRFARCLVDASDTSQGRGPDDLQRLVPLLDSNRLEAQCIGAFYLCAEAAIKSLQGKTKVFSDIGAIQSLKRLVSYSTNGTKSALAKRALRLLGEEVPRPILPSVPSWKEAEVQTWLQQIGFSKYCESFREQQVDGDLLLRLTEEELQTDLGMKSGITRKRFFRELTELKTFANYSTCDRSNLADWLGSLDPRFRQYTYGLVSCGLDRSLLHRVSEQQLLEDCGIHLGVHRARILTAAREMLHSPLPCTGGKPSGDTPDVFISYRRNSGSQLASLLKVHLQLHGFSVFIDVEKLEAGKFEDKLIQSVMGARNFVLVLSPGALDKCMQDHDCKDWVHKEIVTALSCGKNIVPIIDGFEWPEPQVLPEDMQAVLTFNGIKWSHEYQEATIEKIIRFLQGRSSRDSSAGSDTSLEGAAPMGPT

As for `OCCCc1cn(C2CCN(c3nn4cnnc4c4ccccc34)CC2)nn1`, the fold change in experiment [1] (setting [9]) is 0.902 (inactive); in experiment [1] (setting [10]) it was 1.35. Further, the figures for the cell count in experiment [1] (setting [11]) and in experiment [1] (setting [12]) were 8970 and 9940, respectively. In addition, the z-score is 0.105 (inactive) in experiment [2] (setting [13]), -0.51 in experiment [2] (setting [14]) and -0.54 (inactive) in experiment [3].

A word on the viability: it is a read-out of living cells in per cent, often relative to untreated cells. On to `CC1(C)S[C@@H]2[C@H](NC(=O)[C@H](NC(=O)N3CCNC3=O)c3ccccc3)C(=O)N2[C@H]1C(=O)O`, for which the parasite load remaining in experiment [4] is 109% (inactive). Also, the viability in experiment [4] came to 98.7%. In addition, the fold change was 0.917 (inactive) in experiment [1] (setting [9]) and 1.11 in experiment [1] (setting [10]). Moreover, the cell count in experiment [1] (setting [11]) is 9220; in experiment [1] (setting [12]) it was 10100. In addition, the values for the z-score in experiment [2] (setting [13]) and in experiment [2] (setting [14]) were 0.409 (inactive) and -0.381, respectively. Moreover, the remaining NAD in experiment [5] is 10 nM (inactive). The luciferase signal in experiment [6] is 60 AU (inactive).

`CC1(C)CC(Nc2nccc(-c3cnn(-c4ccccc4)c3)n2)CC(C)(C)N1`: the fold change is 0.881 (inactive) in experiment [1] (setting [9]) and 3.09 in experiment [1] (setting [10]). For the same compound, the cell count in experiment [1] (setting [11]) is 4870; in experiment [1] (setting [12]), 5530. Moreover, the z-score in experiment [2] (setting [13]) is -0.228 (inactive); in experiment [2] (setting [14]), 0.372; in experiment [3] it was 3.44 (active).

In the case of `Cc1c(OCC(F)(F)F)ccnc1C[S@@](=O)c1nc2ccccc2[nH]1`, the results for the fold change in experiment [1] (setting [9]) and in experiment [1] (setting [10]) were 0.977 (inactive) and 1.03, respectively. The cell count in experiment [1] (setting [11]) was 7200; in experiment [1] (setting [12]), 7370. Further, the z-score in experiment [2] (setting [13]) was -0.079 (inactive); in experiment [2] (setting [14]), -0.121. The remaining NAD in experiment [5] was 53 nM (active).

As for `NCc1ccccc1CC(=O)N[C@@H]1C(=O)N2C(C(=O)O)=C(CSc3nnnn3CC(=O)O)CS[C@H]12`, the survival in experiment [7] was 7.42 (inactive). Moreover, in experiment [4], the parasite load remaining was 167% (inactive) and 62% (inactive). In addition, in experiment [4], the viability was 121% and 87.5%. Further, the values for the fold change in experiment [1] (setting [9]) and in experiment [1] (setting [10]) were 0.949 (inactive) and 1.15, respectively. Also, the results for the cell count in experiment [1] (setting [11]) and in experiment [1] (setting [12]) were 8230 and 8670, respectively. The z-score in experiment [2] (setting [13]) was 0.404 (inactive); in experiment [2] (setting [14]), -0.0556. Besides, in experiment [5], the remaining NAD is 10 nM (inactive).

Regarding `O=C(c1ccnc(Cl)c1)N1CCc2[nH]nc(C3CCC3)c2C1`, the fold change is 0.923 (inactive) in experiment [1] (setting [9]) and 0.638 in experiment [1] (setting [10]). Also, the cell count in experiment [1] (setting [11]) was 9170; in experiment [1] (setting [12]), 9930. Besides, the z-score in experiment [2] (setting [13]) was -0.36 (inactive); in experiment [2] (setting [14]), 0.475; in experiment [3], -0.4 (inactive).

In the case of `CC(C)[N+]1(C)[C@@H]2CC[C@H]1CC(OC(=O)C(CO)c1ccccc1)C2` (some centres undefined), the fluorescence slope change in experiment [8] is 52.9% (active). Also, in experiment [4], the parasite load remaining was 74.8% (inactive). In experiment [4], the viability was found to be 106%. In addition, the fold change was 0.879 (inactive) in experiment [1] (setting [9]) and 1.21 in experiment [1] (setting [10]). Also, the figures for the cell count in experiment [1] (setting [11]) and in experiment [1] (setting [12]) were 10100 and 11500, respectively. The results for the z-score in experiment [2] (setting [13]), in experiment [2] (setting [14]) and in experiment [3] were -0.791 (inactive), -0.158 and 0.555 (inactive), respectively. Further, the remaining NAD in experiment [5] is 10 nM (inactive). Further, the luciferase signal in experiment [6] is 44 AU (inactive).

Turning to `CO/N=C(\C(=O)N[C@@H]1C(=O)N2C(C(=O)O)=C(C[N+]3(C)CCCC3)CS[C@H]12)c1csc(N)n1`, the parasite load remaining in experiment [4] was 85.4% (inactive). Besides, the viability in experiment [4] turned out to be 76.2%. Also, the figures for the fold change in experiment [1] (setting [9]) and in experiment [1] (setting [10]) were 0.925 (inactive) and 0.702, respectively. The cell count in experiment [1] (setting [11]) came to 8990; in experiment [1] (setting [12]) it was 9720. Moreover, the z-score in experiment [2] (setting [13]) is -1.62 (inactive); in experiment [2] (setting [14]), -0.496. Further, in experiment [5], the remaining NAD was 10 nM (inactive).

The values above are taken from PubChem BioAssay.
